Mdm2-MdmX inh = human Mdm2/MdmX binding inhibition. inhibition, % at 8 µM. SaOS-2 split-luciferase Mdm2/MdmX complementation, luminescence. O15151+Q00987. 330,000 compounds, 3% hits. AID 485346;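 active means inhibition of at least 50% at 8 µM in the primary screen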
Jurkat NFkB inh = lowers PMA/ionomycin-induced NF-kB signal in Jurkat cells; PMA/ionomycin-induced NF-kB luciferase reporter, luminescence; AID 435003; 330,000 compounds, 0.53% hits; inhibition, % at 4 µM; in the data active means inhibition above about 50%
697 NFkB inh = lowers PMA/ionomycin-induced NF-kB signal in 697 B cells; 697 B-cell NF-kB luciferase reporter, 16 h; inhibition, % at 4 µM; 330,000 compounds, 0.33% hits; in the data active means inhibition above about 35%
Gli-Sufu antag = blocks Gli-Sufu signaling in a luciferase reporter; Sufu-KO-LIGHT fibroblasts, Gli luciferase reporter luminescence; AID 588413; inhibition, % at 5 µM; 340,000 compounds, 0.74% hits;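 active means inhibition above about 55%, limit read from the data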
Shn3 3UTR inh = Schnurri-3 reporter inhibition in Clone20 osteoblasts; Clone20 osteoblast Shn3 3'UTR firefly luciferase, 24 h; 360,000 compounds, 0.52% hits; inhibition, % at 12.5 µM; AID 588674;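 active means mean inhibition of at least 75% with every replicate also reaching 75%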
697 NFkB conf = lowers PMA/ionomycin-induced NF-kB signal in 697 B cells. 2,000 compounds, 35% hits. shares compounds with 697 NFkB inh. AID 449746. 697 B-cell NF-kB luciferase, 16 h. inhibition, % at 4 µM; in the data active means inhibition mostly above about 28%, no sharp cut-off; inactive means mostly below about 22%
Each line names hits and unclear results; the compound was inactive in the other large screens (follow-up assays come after a bar, where shown). Only some compounds are listed: those with a hit (about 3.8% of all), similar ones and a draw of the others.

COc1ccc(-c2noc(N3CCC(C(=O)Nc4ccc(F)cc4F)CC3)n2)cc1	697 NFkB inh 36 | 697 NFkB conf 35
CCOC(=O)c1cc(-c2ccccc2)sc1NC(=O)CN1C(=O)c2ccccc2C1=O	none
CCOC(=O)c1[nH]c(C)c(C(=O)Nc2ccc(C)c(Cl)c2)c1C	none
Cc1ccc(C(=O)NCCNC(=O)c2ccccn2)cc1	none
COc1ccc(Cl)cc1NC(=O)c1[nH]c(C)c(C(C)=O)c1C	none
CCCc1nc2nc(C)c(NS(=O)(=O)c3ccc(C4CCCCC4)cc3)c(=O)n2[nH]1	none
Cc1cccc(C(=O)n2c(=S)nc3cc(C)ccn32)c1	none | 697 NFkB conf inactive
COC(=O)c1cc(OC)c(OC)c(OC)c1[N+](=O)[O-]	none
COC(=O)C1N[C@@H]([C@@H](NC(=O)COc2ccccc2)C(=O)NC2CC2)SC1(C)C (some centres undefined)	none
CSC1CCCCC1(O)CSc1nc2c(cc1C#N)CCCC2 (centres undefined)	697 NFkB inh 40 | 697 NFkB conf 48
COc1cc(OC)c(OC)cc1CN1CCSCC1	none
Cc1nnc2sc(SCc3ccc(Br)cc3)nn2c1=O	697 NFkB inh 37 | 697 NFkB conf inactive
NC(=O)c1cc[n+](Cc2ccc([N+](=O)[O-])cc2)cc1	none
O=C(CCc1nc(-c2ccc(F)cc2)no1)Nc1cccc(C(=O)NC2CC2)c1	none
CCCC(c1c(C)n(C)n(-c2ccccc2)c1=O)c1c(C)n(C)n(-c2ccccc2)c1=O	697 NFkB inh 40 | 697 NFkB conf inactive
CCc1ccccc1NC(=O)CSc1nnc([C@@H]2CCCN2C(=O)OC(C)(C)C)o1	697 NFkB inh 36 | 697 NFkB conf inactive
O=[N+]([O-])c1ccc2[nH]c(O)c(N=Nc3ccc(F)cc3)c2c1	none
Cc1cc(OC(C)C(=O)N/N=C/CC(C)c2ccccc2)ccc1Cl (centres undefined)	none
Nc1cccc(-c2nc3ccccc3s2)c1	none
CCOc1ccc(OCCC(=O)OCC(=O)NC2CCCC2)cc1	none
COc1ccccc1CN(Cc1nc2ccccc2c(=O)[nH]1)C(=O)Nc1ccc(C)cc1	none
Cc1cc(C)c(NC(=S)N(CCCN2CCN(C)CC2)Cc2cccs2)c(C)c1	none
COc1cc2[nH]c(=S)n(CC3CCCO3)c(=O)c2cc1OC (centres undefined)	697 NFkB inh 37 | 697 NFkB conf inactive
CCN(Cc1ccccc1)C(=O)Cn1c(=O)n(CC(=O)N2CCCCC2)c(=O)c2sccc21	none
C/C(=N\Nc1ccc(C(=O)O)cc1)c1ccc(Br)cc1	none | 697 NFkB conf inactive
CC(=O)Nc1sc(NC(=O)c2ccc(C)cc2)nc1-c1cccs1	697 NFkB inh 36 | 697 NFkB conf inactive
CCCCC(Nc1ncnc2ccccc12)C(=O)O (centres undefined)	none
Oc1cc(O)cc(-c2cc3ccc(O)cc3o2)c1	697 NFkB inh 38 | 697 NFkB conf 35
CCC(CC)C(=O)OCC(=O)Nc1cc(OC)c([N+](=O)[O-])cc1C	none
O=C(CCCN1C(=O)S/C(=C/C=C/c2ccccc2)C1=O)Nc1ccc(C(=O)O)cc1	697 NFkB inh 49 | 697 NFkB conf 49
CCCc1nc2ccccc2c(=O)n1CCc1ccccc1	none
COc1ccc(C)cc1NC(=O)c1nnn(Cc2cccc(F)c2)c1N	none
CN(C)CC/C=C1\c2ccccc2Sc2ccc(Cl)cc21	none
O=C(COC(=O)C1CC1)Nc1ccc(OC(F)F)cc1	none
O=C1Cc2cc(S(=O)(=O)N3CCNCC3)ccc2N1	none
COC(=O)CC(c1ccc(OC)c(OC)c1)c1ccc(OC)c(OC)c1	none
O=C(O)COc1ccc(-c2nccc(-c3ccccn3)n2)cc1	697 NFkB inh 52 | 697 NFkB conf 56
CC1CCCCC12NC(=O)N(CC(=O)NCCc1ccccc1)C2=O (centres undefined)	none
COc1cc(/C=C2/CC/C(=C/c3ccc(O)c(OC)c3)C2=O)ccc1O	697 NFkB inh 36 | 697 NFkB conf inactive
O=C(N/N=C1\CCCc2ccccc21)c1cccc([N+](=O)[O-])c1	none
C/C(=N\Nc1cc(-c2ccccc2)nc(-c2ccc(Br)cc2)n1)c1cccc(N)c1	none
Cc1sc2ncnc(NCC3CCCO3)c2c1C (centres undefined)	none
Clc1ccc2nc(N3CCN(c4ccccc4)CC3)sc2c1	none | 697 NFkB conf inactive
Clc1ccc(NC2=NCCCCC2)cc1	697 NFkB inh 36 | 697 NFkB conf inactive
COc1ccc(C)cc1Nc1n[n+](-c2ccccc2)c(-c2ccc(OC)c(OC)c2OC)s1	none
O=[N+]([O-])c1ccccc1/C=C/C=N/Nc1nc(N2CCCCC2)nc(N2CCCCC2)n1	none
O=c1oc(Cc2ccccc2)nc2ccccc12	none
Cc1ccc(C)c(OCc2ccc(C(=O)NN)o2)c1	697 NFkB inh 46 | 697 NFkB conf 32
COC(CNC(=O)C1CCN(S(=O)(=O)c2cccc3nsnc23)CC1)OC	none
Cc1ccc(CNS(=O)(=O)c2ccc(-c3cnc(C4CC4)o3)cc2)cc1	none
Cc1ccc(N/C(N)=N/c2nc(CSc3nnc(N)s3)cc(=O)[nH]2)cc1	none
O=C(NCCC1CCCCN1S(=O)(=O)c1ccccc1)C(=O)NCc1cccnc1 (centres undefined)	none
COc1ccc(COc2cc(-c3cccc(OC)c3)nc3ccc(NC(=O)c4ccccc4)cc23)cc1	697 NFkB inh 40 | 697 NFkB conf inactive
CC(=O)N1N=C(c2cccc([N+](=O)[O-])c2)OC1c1cccc(Br)c1 (centres undefined)	none
O=C(NCC(c1cccs1)N1CCOCC1)c1ccc(OCc2ccccc2)cc1 (centres undefined)	none
CC1=CC(C)(C)N(S(=O)(=O)c2ccc(F)cc2)c2ccc(C)cc21	none
CCOc1ccc2nc(NC(=O)c3ccco3)sc2c1	none (no result: Gli-Sufu antag) | 697 NFkB conf inactive
COc1ccc(-c2ccc(OC)c([C@H]3[C@H]4C=CC[C@@H](C)[C@@H]4C(=O)N3Cc3ccccc3)c2)cc1C	697 NFkB inh 42 | 697 NFkB conf 51
c1csc(-c2nc(-c3ccc(-c4ccon4)s3)no2)c1	none | 697 NFkB conf inactive
C(=C\c1ccccc1)/CN1CCN(C(c2cccc3ccccc23)c2nnnn2-c2ccc3c(c2)OCCO3)CC1 (centres undefined)	none (no result: Mdm2-MdmX inh, Jurkat NFkB inh, 697 NFkB inh, Gli-Sufu antag)
CSc1nc(Cl)c(Cc2ccc(OC(C)C)cc2)c(N(C)C)n1	none
CC(C)Oc1ccc(C(=O)Nc2ccc(N(C)C)cc2)cc1	697 NFkB inh 45 | 697 NFkB conf 36
Nc1nonc1-n1nnc(C(=O)N/N=C/c2ccccc2)c1CN1CCc2ccccc21	none
O=C1c2ccccc2C(=O)N1CSc1ncccn1	697 NFkB inh 36 | 697 NFkB conf inactive

Screening results from PubChem BioAssay.
